Screens: PubChem, National Center for Advancing Translational Sciences (NCATS)
NPC1 promoter act = activates the NPC1 promoter; Huh7 NPC1 promoter luciferase reporter, 24 h; Potency, µM (series often up to 9.22 µM), most hits filed as activators; 320,000 tested, 2.4% active; AID 485313; note: nearly all actives have a fitted effect of over 60% in size
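Huh7 reporter cells (NPC1 promoter driving luciferase) are dosed with compound for 24 h at 37 °C, 5% CO2; luciferase detection reagent is then added and luminescence measured after 10 min at ambient temperature.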
ELG1 genotoxic = induces genotoxicity in HEK293T cells with luciferase-tagged ELG1; HEK293T ELG1-luciferase reporter, luminescence, 16 h; Potency, µM (titrated, usually from 46 µM), usual class: activators; 330,000 tested, 1.3% active; note: nearly all actives have a fitted effect of over 60% in size
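Genotoxic stress is detected as increased luminescence from luciferase-tagged ELG1 in HEK293T cells, measured with ONE-Glo after a 16 hr treatment at 37 °C.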
Rab9 prom act = activators of Rab9 promoter. 320,000 tested, 2.8% active. Potency, µM (highest dose often 9.22 µM), usual class: activators. AID 485297. Huh7 Rab9 promoter-luciferase reporter, luminescence, 24 h; note: nearly all actives have a fitted effect of over 60% in size
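Huh7 cells stably carrying Rab9 promoter–luciferase reporter, plated 1500 cells/well, compound added after 2 h and incubated 24 h at 37 °C; luciferase luminescence then read after 10 min with detection reagent.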
SMN2 splice enh = SMN2 splice variant enhancement. AID 1458. HEK293 SMN2-luciferase splicing reporter, luminescence, 30-36 h. Potency, µM (titrated, usually from 46.1 µM), actives largely listed as activators. 210,000 tested, 2.8% active; note: nearly all actives have a fitted effect of over 55% in size
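HEK293 cells carry an SMN2 […]–luciferase reporter in which exon 7 inclusion puts luciferase in frame. Cells were plated 10-12 h before compound addition, then incubated 30-36 h at 37C. ONE-Glo luminescence was read; sodium butyrate at 4.5 mM final served as control.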
p53 reactivation = mutant p53 re-activation in reporter cells; H1299 p53-A138V BP100-luciferase reporter, luminescence, 24 h; Potency, µM (titrated, usually from 92.2 µM), hits mostly activators; 320,000 tested, 0.063% active; note: nearly all actives have a fitted effect of over 45% in size
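p53-null H1299 cells stably carrying temperature-sensitive p53-A138V and a BP100-luciferase reporter were pinned with compounds (4-point, 1:5 series) and held 24 hrs at 37 deg C. Luminescence was read 10 min after detection reagent.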
FLuc counter = firefly luciferase modulation, counter-screen for miR-21 project; AID 588342; purified FLuc, Km substrates, luminescence inhibition; Potency, µM (series often up to 57.5 µM), usual class: inhibitors; 360,000 tested, 6.9% active; P08659; note: nearly all actives have a fitted effect of over 55% in size
Target sequence (P08659 whole entry, looked up): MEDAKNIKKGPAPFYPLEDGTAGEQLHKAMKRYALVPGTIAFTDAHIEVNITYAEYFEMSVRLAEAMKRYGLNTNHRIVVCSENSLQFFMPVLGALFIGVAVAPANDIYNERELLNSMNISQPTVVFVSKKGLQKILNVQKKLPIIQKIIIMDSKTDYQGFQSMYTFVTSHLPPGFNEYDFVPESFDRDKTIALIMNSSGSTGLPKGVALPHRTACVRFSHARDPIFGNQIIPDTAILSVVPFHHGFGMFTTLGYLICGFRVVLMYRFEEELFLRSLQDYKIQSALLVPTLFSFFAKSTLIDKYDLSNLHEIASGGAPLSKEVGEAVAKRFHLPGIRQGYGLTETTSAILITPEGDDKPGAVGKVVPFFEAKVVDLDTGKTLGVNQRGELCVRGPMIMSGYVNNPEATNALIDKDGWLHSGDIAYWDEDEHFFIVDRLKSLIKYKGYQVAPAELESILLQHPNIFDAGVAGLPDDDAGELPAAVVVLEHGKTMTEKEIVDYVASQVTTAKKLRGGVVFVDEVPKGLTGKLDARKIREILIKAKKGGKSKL
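Biochemical qHTS of compounds, final roughly 60 µM downward over six points, against 10 nM purified firefly luciferase using Km concentrations of substrates (10 uM D-luciferin, 10 uM ATP) in Tris acetate pH 7.5 buffer; luminescence output.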
Large screens that a line does not name were inactive. An excerpt weighted towards active compounds, which were near 7.3% of everything screened. Calls come from the whole dose curve; as a rule, active = well fitted curve in the direction sought with a large enough effect; inconclusive = small, poorly fitted or top-dose-only effect, or another doubt; inactive = no such curve, though single readings can be large; an effect the other way counts as inactive or inconclusive.

Cc1ccc2nc(C)cc(Nc3ccc([N+](=O)[O-])cc3)c2c1	ELG1 genotoxic 5.8µM
Cc1cc(-c2ccccc2)n(-c2ccccc2)n1	NPC1 promoter act inconclusive, ELG1 genotoxic inconclusive, Rab9 prom act inconclusive, p53 reactivation inconclusive, FLuc counter 15µM (no result: SMN2 splice enh)
COc1ccc(NC(=O)CN(C)C(=O)c2ccccc2Sc2ncnc3sc(C)c(C)c23)cc1	none (no result: SMN2 splice enh)
COc1ccc(/C=N/NC(=O)c2ccccc2O)cc1Cn1nnc2ccccc21	FLuc counter 21.3µM (no result: SMN2 splice enh)
CC(C)(C)NC(=O)NC(=O)COc1ccc(Br)cc1Br	NPC1 promoter act 1.26µM, ELG1 genotoxic 2.06µM, Rab9 prom act 0.631µM, SMN2 splice enh 6.31µM, p53 reactivation inconclusive, FLuc counter 0.675µM
Cc1ccc(-c2nnc(SCC(=O)NC(C)(C)C)nc2-c2ccc(C)cc2)cc1	none (no result: NPC1 promoter act, ELG1 genotoxic, Rab9 prom act, SMN2 splice enh, p53 reactivation)
CCc1ccc2c(c1)/C(=C/C(=O)c1cccs1)C(=O)N2	ELG1 genotoxic inconclusive, FLuc counter inconclusive
Cc1ccc(/C(N)=N/OC(=O)Cc2ccccc2)cc1	ELG1 genotoxic inconclusive, p53 reactivation inconclusive, FLuc counter 19µM
CCOC(=O)N1CCN(c2nc(-c3ccc(OC)cc3)no2)CC1	NPC1 promoter act inconclusive, p53 reactivation inconclusive, FLuc counter 17µM
COc1ccc2oc(C(=O)OCC(=O)N(C)CC(=O)Nc3ccc(F)cc3)c(C)c2c1	p53 reactivation inconclusive (no result: SMN2 splice enh)
COc1ccccc1-c1cc(C(=O)NCc2ccco2)no1	FLuc counter 15.1µM
CCc1ccc2c(c1)[C@H]1OCC[C@H]1[C@@H](c1cccs1)N2	FLuc counter 15.1µM
COc1ccc2c(c1)C1=NN(/C(C)=C/C(C)=O)C(c3ccc(F)cc3)C1CC2 (configuration not stated)	ELG1 genotoxic inconclusive, p53 reactivation inconclusive, FLuc counter 26.9µM
c1ccc2c(c1)CCN(C1=Nc3cccc4cccc1c34)C2	Rab9 prom act 2.82µM, SMN2 splice enh 15.8µM, FLuc counter 6.75µM
CC(C)(C)c1ccc(OCC(=O)NCC2(N3CCOCC3)CCCCC2)cc1	none (no result: NPC1 promoter act, ELG1 genotoxic, Rab9 prom act, SMN2 splice enh, p53 reactivation)
COc1ccc(OCC(O)Cn2c(NCCO)nc3c2c(=O)n(C)c(=O)n3C)cc1 (configuration not stated)	none (no result: NPC1 promoter act, ELG1 genotoxic, Rab9 prom act, p53 reactivation)
N/C(=N\OC(=O)Cc1cccs1)c1ccccc1	NPC1 promoter act inconclusive, ELG1 genotoxic inconclusive, FLuc counter 15µM
Cc1ccc([N+](=O)[O-])cc1N/C=C1\CCc2ccccc2C1=O	NPC1 promoter act 4.5µM, Rab9 prom act inconclusive, FLuc counter inconclusive
O=C(N/N=C/c1c[nH]c2ccccc12)c1cc(-c2ccc(-c3ccccc3)cc2)n[nH]1	Rab9 prom act inconclusive, FLuc counter 1.3µM
Cc1cc2nc(SCC(=O)Nc3ccccc3C(=O)O)[nH]c2cc1C	ELG1 genotoxic inconclusive, FLuc counter 10.7µM
NC(=O)c1ccccc1NC(=O)CSc1nc2ccccc2c(=O)[nH]1	none (no result: SMN2 splice enh)
COc1ccc(OC)c(NC(=O)/C=C/c2ccccc2[N+](=O)[O-])c1	FLuc counter inconclusive
O=C(c1ccco1)n1nc(-c2ccccc2)nc1NCc1ccc(Cl)cc1	none (no result: NPC1 promoter act, ELG1 genotoxic, Rab9 prom act, p53 reactivation)
CC(C)n1cnc2c(oc3ccccc32)c1=O	FLuc counter 17µM (no result: SMN2 splice enh)
O=C(Nc1cccc(F)c1)N1CC[C@@]2(CCCN(C(=O)c3cc(C(F)(F)F)cc(C(F)(F)F)c3)C2)C1	none (no result: NPC1 promoter act, ELG1 genotoxic, Rab9 prom act, p53 reactivation, FLuc counter)
O=C(/C=C/c1cccc(Cl)c1)Nc1ncccn1	NPC1 promoter act inconclusive, Rab9 prom act inconclusive, SMN2 splice enh inconclusive, p53 reactivation inconclusive, FLuc counter inconclusive
Cc1cc(C(=O)NNC(=O)c2ccc(Cl)cc2)no1	none (no result: SMN2 splice enh)
COc1cc(/C=C2\SC(=Nc3ccc(F)cc3)N(c3ccc(F)cc3)C2=O)ccc1OCC(=O)O	FLuc counter inconclusive
Clc1ccc(OCc2cn3ccccc3n2)c2ncccc12	NPC1 promoter act 3.5µM, ELG1 genotoxic inconclusive, Rab9 prom act 2.8µM, FLuc counter 12µM (no result: SMN2 splice enh)
Cc1oc2c(cc(NS(=O)(=O)c3ccc(F)cc3)c3ccccc32)c1C(=O)OCc1ccccc1	none (no result: NPC1 promoter act, ELG1 genotoxic, Rab9 prom act, p53 reactivation)
CC1CCCCN1C(=O)C12CCC(C)(/C(=N/O)C1)C2(C)C (configuration not stated)	none
C=CCCC(=O)Nc1nc(C)c(-c2csc(Nc3ccc(Cl)cc3Cl)n2)s1	FLuc counter 26.9µM
O=C(CCCCCn1c(=O)[nH]c2ccccc2c1=O)NCc1cccc(Cl)c1	none (no result: NPC1 promoter act, ELG1 genotoxic, Rab9 prom act, SMN2 splice enh, p53 reactivation)
COc1ccc(/C=N/Nc2nc3ccccc3[nH]2)cc1OC	NPC1 promoter act inconclusive, Rab9 prom act inconclusive, p53 reactivation inconclusive, FLuc counter 7.57µM
O=C(Cc1ccc2c(c1)OCCO2)Nc1cc(Cl)ccc1N1CCOCC1	none (no result: SMN2 splice enh)
CCOC(=O)c1sc(NC(=O)COC(=O)c2ccco2)nc1C	FLuc counter inconclusive
CNC(=O)c1c(NC(=O)c2nc3ccccc3s2)sc2c1CCC2	NPC1 promoter act inconclusive, ELG1 genotoxic 4.6µM, Rab9 prom act 2µM, SMN2 splice enh 13µM, p53 reactivation inconclusive, FLuc counter 5.4µM
COc1ccccc1-c1cc(C(=O)NCc2cccs2)no1	FLuc counter 19µM
Cc1sc(NC(=O)Nc2ccccc2)c(C(N)=O)c1C	NPC1 promoter act inconclusive, Rab9 prom act 2µM, FLuc counter 7.57µM (no result: SMN2 splice enh)
C=CCOC(=O)[C@H](O)[C@@H](O)C(=O)OCC=C	none (no result: NPC1 promoter act, ELG1 genotoxic, Rab9 prom act, p53 reactivation, FLuc counter)
O=C(NCCCSc1ccccc1)c1cc(Cl)ccc1O	ELG1 genotoxic inconclusive, FLuc counter 10.7µM (no result: SMN2 splice enh)
CCC(C)N(C(=O)CSc1nc(-c2ccccc2)cs1)C1CCS(=O)(=O)C1 (configuration not stated)	FLuc counter 16.9µM
COc1ccccc1C(=O)N/N=C/c1ccc(Cl)s1	SMN2 splice enh inconclusive, FLuc counter 19µM
